# Measurements as given in PubChem BioAssay (Tox21).
# Where “and” joins values, the source holds several entries; their conditions need not be identical. Equal values may be shown once. Unmarked numbers belong to inactive results. Records with an inconclusive call do not appear. A call without a number means that no potency is given here. Calls of active or inactive are those of the source. Unless noted, calls follow the shape of the dose curve; as a rule, active = well fitted curve in the direction sought with a large enough effect in the repeat runs; inconclusive = weak or mixed curves; inactive = no such curve, though single readings can be large; an effect the other way counts as inactive or inconclusive.
# What was measured:
# [1] = Human pregnane X receptor (PXR) small molecule agonists, qHTS cell viability counter screen (AID 1346977); also: nearly all actives have a fitted effect of over 50% in size
# Outline: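 Readout is CellTiter-Fluor fluorescence from PXR-Luc HepG2 cells. Plated cells rested 5hr, then were treated with compounds for 24hr at 37C and 5% CO2, with reagent present during the last hour.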
# [2] = Caspase-3/7 induction in HepG2 cells by small molecules, qHTS assay (AID 1346978); also: nearly all actives have a fitted effect of over 15% in size
# Outline: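 Wild-type HepG2 cells, 2,000/well, settled 5 hr at 37 C and 5% CO2, then compound-treated for 17 hr; caspase-3/7 activity read by luminescent Caspase-Glo 3/7 after 30 min at room temperature.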
# [3] = Caspase-3/7 induction in CHO-K1 cells by small molecules, qHTS cell viability counter screen (AID 1346979); also: nearly all actives have a fitted effect of over 35% in size
# Outline: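 To flag cytotoxic compounds, treated CHO-K1 wild-type cells were given CellTiter-Fluor at 16hr and read fluorescently after 1hr at 37C; the caspase-3/7 luminescence was measured in these same wells.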
# [4] = Caspase-3/7 induction in CHO-K1 cells by small molecules, qHTS assay (AID 1346980); also: nearly all actives have a fitted effect of over 15% in size
# Outline: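 Wild-type CHO-K1 cells exposed to compounds for 17hr at 37 C, 5% CO2. Caspase-3/7 activity then measured by Caspase-Glo 3/7 luminescence after 30min at room temperature.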
# [5] = Caspase-3/7 induction in HepG2 cells by small molecules, qHTS cell viability counter screen (AID 1346981); also: series mostly up to about 92 µM; nearly all actives have a fitted effect of over 30% in size
# Outline: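 Fluorescence read-out of live-cell protease activity (CellTiter-Fluor) after 1 hr with reagent. This was measured in the same wells as the caspase-3/7 luminescence, on HepG2 cells exposed to DMSO-dissolved compounds for 16 hr at 37 C.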
# [6] = biological target: Nuclear receptor subfamily 1 group I member 2 (Homo sapiens) (UniProt O75469); experiment: Human pregnane X receptor (PXR) small molecule agonists, qHTS assay (AID 1346982); also: nearly all actives have a fitted effect of over 35% in size; also: potency is read from the fitted curve at half-maximal effect
# Outline: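 HepG2 PXR-Luc reporter line, 5% charcoal-stripped FBS; 5 hr pre-incubation, compound (DMSO) 24 hr at 37 C/5% CO2; ONE-Glo 30 min RT; luminescence read-out.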
# [7] = biological target: Acetylcholinesterase (Homo sapiens) (UniProt P22303); experiment: Acetylcholinesterase (AChE) small molecule antagonists: colormetric cell-based qHTS assay (AID 1347395; calls by dose curve; also: nearly all actives have a fitted effect of over 30% in size)
# Outline: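 Neuroblastoma line SH-SY5Y supplied the enzyme; cells were preincubated with compound for 30 min at 37 C and 5% CO2. Acetylthiocholine with DTNB was then added for 90 min at 37 C, and thiocholine was measured by colour.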
# [8] = biological target: Acetylcholinesterase (Homo sapiens) (UniProt P22303); experiment: Acetylcholinesterase (AChE) small molecule antagonists: enzyme-based qHTS assay (AID 1347397; calls by dose curve; also: nearly all actives have a fitted effect of over 55% in size); details: Potency: AChE enzyme activity inhibition
# Outline: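 In this quantitative HTS, compounds from the Tox21 10K collection were preincubated 30 min at ambient temperature with recombinant human AChE dispensed at 50 mU/mL. Hydrolysis of acetylthiocholine was then followed for 10 min by DTNB colour development.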
# [9] = biological target: Acetylcholinesterase (Homo sapiens) (UniProt P22303); experiment: Acetylcholinesterase (AChE) small molecule antagonists: fluorescence cell-based qHTS assay (AID 1347398; calls by dose curve; also: nearly all actives have a fitted effect of over 50% in size); details: Potency: AChE activity
# Outline: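 Cells (SH-SY5Y) attached overnight, were dosed with compound or DMSO vehicle for 30 min at 37 C, and then incubated 40 min at room temperature with acetylthiocholine and Thiolite Green; green fluorescence indexed AChE activity.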
# [10] = biological target: Acetylcholinesterase (Homo sapiens) (UniProt P22303); experiment: Acetylcholinesterase (AChE) small molecule antagonists: enzyme-based qHTS assay with human liver microsomes (AID 1347399; calls by dose curve; also: nearly all actives have a fitted effect of over 60% in size); details: Potency: qHTS inhibition
# Outline: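 Recombinant human AChE (50 mU/mL in the enzyme mix) and human liver microsomes (0.25 mg/mL final) were preincubated with compound and NADPH (0.25 mg/mL final) for 30 min at 37 C. Acetylthiocholine/DTNB was then added; thiocholine was read colorimetrically after 10 min at room temperature.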
# [11] = biological target: Cytochrome P450 2D6 (Homo sapiens) (UniProt P10635); experiment: Cytochrome P450 Family 2 Subfamily D Member 6 (CYP2D6) small molecule antagonists: luciferase reporter qHTS assay (AID 1671196); also: nearly all actives have a fitted effect of over 50% in size; also: potency is read from the fitted curve at half-maximal effect
# Outline: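 Luminogenic proluciferin substrate, CYP2D6 enzyme; 10 min RT preincubation with compound, NADPH regeneration system added, 1 h RT. Stop/detection reagent, 20 min RT, luminescence read (RLU). Signal proportional to CYP activity.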
# [12] = biological target: Cytochrome P450 2C19 (Homo sapiens) (UniProt P33261); experiment: Cytochrome P450 Family 2 Subfamily C Member 19 (CYP2C19) small molecule antagonists: luciferase reporter qHTS assay (AID 1671197); also: nearly all actives have a fitted effect of over 65% in size; also: potency is read from the fitted curve at half-maximal effect
# Outline: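 CYP2C19 P450-Glo, 1536-well qHTS. Cpd + enzyme/proluciferin substrate 10 min RT; + NADPH regen, 37C 1 h; stop with luciferin detection reagent, 20 min RT, luminescence (RLU). Pos ctrl ketoconazole.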
# [13] = biological target: Cytochrome P450 2C9 (Homo sapiens) (UniProt P11712); experiment: Cytochrome P450 Family 2 Subfamily C Member 9 (CYP2C9) small molecule antagonists: luciferase reporter qHTS assay (AID 1671198); also: nearly all actives have a fitted effect of over 50% in size; also: potency is read from the fitted curve at half-maximal effect
# Outline: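 P450-Glo proluciferin substrate with CYP2C9 enzyme; 10 min RT preincubation, then NADPH regeneration 1 h at 37C; luciferin detection reagent 20 min RT, luminescence in relative luminescence units.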
# [14] = biological target: Cytochrome P450 1A2 (Homo sapiens) (UniProt P05177); experiment: Cytochrome P450 Family 1 Subfamily A Member 2 (CYP1A2) small molecule antagonists: luciferase reporter qHTS assay (AID 1671199); also: nearly all actives have a fitted effect of over 50% in size; also: potency is read from the fitted curve at half-maximal effect
# Outline: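 Luminescence readout (relative luminescence units) after luciferin detection reagent, 20 min RT. Preceded by 1 h room-temperature CYP1A2 reaction with NADPH regeneration solution following 10 min compound preincubation with enzyme and proluciferin substrate. Furafylline positive control.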
# [15] = biological target: Voltage-gated inwardly rectifying potassium channel KCNH2 (Homo sapiens) (UniProt Q12809); experiment: Human Ether-a-go-go-Related Gene (hERG) channel small molecule antagonists: fluorescence cell-based qHTS assay (AID 1671200)
# Outline: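 Measured: Tl+ flux via fluorescence (480/540 nm) in hERG-expressing U2OS cells after 1 h dye loading at room temperature.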
# [16] = biological target: Cytochrome P450 3A4 (Homo sapiens) (UniProt P08684); experiment: Cytochrome P450 Family 3 Subfamily A Member 4 (CYP3A4) small molecule antagonists: luciferase reporter qHTS assay (AID 1671201); also: nearly all actives have a fitted effect of over 50% in size; also: potency is read from the fitted curve at half-maximal effect
# Outline: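 Setup: enzyme-substrate mix, compound pin transfer, 10 min RT. Reaction: NADPH regeneration solution, 1 h RT. Readout: detection reagent stops turnover, luminescence measured after 20 min, expressed in relative luminescence units.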
# [17] = biological target: Nuclear receptor subfamily 1 group I member 2 (Rattus norvegicus) (UniProt Q9R1A7); experiment: Rat pregnane X receptor (rPXR) activation by small molecules, qHTS assay (AID 1346983); details: rPXR luciferase reporter cells, One-Glo luminescence, 24 h; max activation: active compounds read high; also: nearly all actives have a fitted effect of over 20% in size
# Outline: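 Cell-based rPXR activation assay: rPXR cells, 2,000 per well, rested 5hr at 37 C, then exposed to compounds in DMSO for 24 hr at 37 C. Luciferase activity read by One-Glo luminescence after 30 min at room temperature.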
# [18] = biological target: Nuclear receptor subfamily 1 group I member 2 (Homo sapiens) (UniProt O75469); experiment: CYP3A4 induction through human pregnane X receptor (PXR) by small molecules, qHTS assay (AID 1346984); also: nearly all actives have a fitted effect of over 40% in size
# Outline: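 HepG2-derived DPX-2 line carrying PXR plus a CYP3A4-promoter luciferase reporter; cells plated 5 hr, compound-exposed 24 hr at 37C. CYP3A4 activity probed with 3uM (final) Luciferin-IPA for 3hr, then luciferase read after One-Glo.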
# [19] = biological target: Nuclear receptor subfamily 1 group I member 2 (Homo sapiens) (UniProt O75469); experiment: Human pregnane X receptor (PXR) activation by small molecules, qHTS assay (AID 1346985); also: nearly all actives have a fitted effect of over 40% in size
# Outline: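 DPX-2 cells (HepG2 co-transfected with a PXR response element and a CYP3A4-promoter luciferase construct) were seeded at 2,000 per well, rested 5 hr at 37C, then exposed to DMSO-dissolved compounds for 24 hr. Activation was read as luciferase luminescence.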
# Chain of Cytochrome P450 1A2 (Homo sapiens) (P05177 whole entry, looked up): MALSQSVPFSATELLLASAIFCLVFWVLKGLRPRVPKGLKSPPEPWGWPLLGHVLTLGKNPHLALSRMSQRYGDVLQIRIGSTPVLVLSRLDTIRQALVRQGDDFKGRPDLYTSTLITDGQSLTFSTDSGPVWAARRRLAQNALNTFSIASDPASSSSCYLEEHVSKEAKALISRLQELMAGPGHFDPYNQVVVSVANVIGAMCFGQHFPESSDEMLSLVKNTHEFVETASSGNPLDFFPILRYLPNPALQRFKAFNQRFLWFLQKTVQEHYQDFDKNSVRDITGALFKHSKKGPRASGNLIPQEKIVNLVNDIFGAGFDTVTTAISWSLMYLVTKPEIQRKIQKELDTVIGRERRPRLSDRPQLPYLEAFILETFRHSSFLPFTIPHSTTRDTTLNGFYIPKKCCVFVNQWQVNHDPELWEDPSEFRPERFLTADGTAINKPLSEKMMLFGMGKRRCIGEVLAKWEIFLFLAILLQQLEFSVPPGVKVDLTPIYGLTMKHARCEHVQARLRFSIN
# Chain of Cytochrome P450 2C19 (Homo sapiens) (P33261 whole entry, looked up): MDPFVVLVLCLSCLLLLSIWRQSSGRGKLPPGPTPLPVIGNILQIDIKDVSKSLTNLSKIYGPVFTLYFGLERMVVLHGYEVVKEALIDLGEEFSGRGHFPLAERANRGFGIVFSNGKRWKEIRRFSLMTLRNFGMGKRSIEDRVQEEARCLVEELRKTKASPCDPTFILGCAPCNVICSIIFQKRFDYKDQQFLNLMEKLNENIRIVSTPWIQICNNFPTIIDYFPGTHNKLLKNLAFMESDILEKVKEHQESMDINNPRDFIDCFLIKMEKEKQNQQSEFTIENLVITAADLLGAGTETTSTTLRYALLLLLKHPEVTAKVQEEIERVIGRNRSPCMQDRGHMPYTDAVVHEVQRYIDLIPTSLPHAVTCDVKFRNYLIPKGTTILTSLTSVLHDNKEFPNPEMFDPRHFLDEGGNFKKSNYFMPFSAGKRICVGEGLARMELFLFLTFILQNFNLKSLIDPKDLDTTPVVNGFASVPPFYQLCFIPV
# Chain of Cytochrome P450 3A4 (Homo sapiens) (P08684 whole entry, looked up): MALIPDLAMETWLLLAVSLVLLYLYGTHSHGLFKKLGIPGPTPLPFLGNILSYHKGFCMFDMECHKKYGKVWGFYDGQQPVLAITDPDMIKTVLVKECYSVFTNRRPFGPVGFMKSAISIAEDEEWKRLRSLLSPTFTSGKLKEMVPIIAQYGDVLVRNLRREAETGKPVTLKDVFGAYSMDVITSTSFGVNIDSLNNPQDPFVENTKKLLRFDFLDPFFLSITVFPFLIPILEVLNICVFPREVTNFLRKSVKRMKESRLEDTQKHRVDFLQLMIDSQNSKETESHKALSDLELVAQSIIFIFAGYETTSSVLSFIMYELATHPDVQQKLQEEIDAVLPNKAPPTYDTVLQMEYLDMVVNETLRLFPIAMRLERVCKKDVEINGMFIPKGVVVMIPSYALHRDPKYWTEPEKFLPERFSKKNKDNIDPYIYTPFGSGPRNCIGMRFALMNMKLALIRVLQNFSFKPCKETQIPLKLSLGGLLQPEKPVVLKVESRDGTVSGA
# Chain of Cytochrome P450 2C9 (Homo sapiens) (P11712 whole entry, looked up): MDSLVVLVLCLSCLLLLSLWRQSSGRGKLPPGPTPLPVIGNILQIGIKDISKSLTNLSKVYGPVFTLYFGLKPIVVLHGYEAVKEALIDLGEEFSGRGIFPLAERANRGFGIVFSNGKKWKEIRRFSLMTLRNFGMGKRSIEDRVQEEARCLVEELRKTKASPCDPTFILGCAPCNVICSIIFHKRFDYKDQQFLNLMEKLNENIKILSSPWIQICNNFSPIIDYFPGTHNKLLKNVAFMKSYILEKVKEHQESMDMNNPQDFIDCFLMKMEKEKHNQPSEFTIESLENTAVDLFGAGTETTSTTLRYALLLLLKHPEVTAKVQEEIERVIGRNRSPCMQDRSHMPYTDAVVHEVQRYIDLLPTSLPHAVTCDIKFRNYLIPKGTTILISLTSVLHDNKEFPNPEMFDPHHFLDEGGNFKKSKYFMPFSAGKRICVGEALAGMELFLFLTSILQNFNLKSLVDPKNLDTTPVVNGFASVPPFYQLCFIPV
# Chain of Voltage-gated inwardly rectifying potassium channel KCNH2 (Homo sapiens) (Q12809 whole entry, looked up): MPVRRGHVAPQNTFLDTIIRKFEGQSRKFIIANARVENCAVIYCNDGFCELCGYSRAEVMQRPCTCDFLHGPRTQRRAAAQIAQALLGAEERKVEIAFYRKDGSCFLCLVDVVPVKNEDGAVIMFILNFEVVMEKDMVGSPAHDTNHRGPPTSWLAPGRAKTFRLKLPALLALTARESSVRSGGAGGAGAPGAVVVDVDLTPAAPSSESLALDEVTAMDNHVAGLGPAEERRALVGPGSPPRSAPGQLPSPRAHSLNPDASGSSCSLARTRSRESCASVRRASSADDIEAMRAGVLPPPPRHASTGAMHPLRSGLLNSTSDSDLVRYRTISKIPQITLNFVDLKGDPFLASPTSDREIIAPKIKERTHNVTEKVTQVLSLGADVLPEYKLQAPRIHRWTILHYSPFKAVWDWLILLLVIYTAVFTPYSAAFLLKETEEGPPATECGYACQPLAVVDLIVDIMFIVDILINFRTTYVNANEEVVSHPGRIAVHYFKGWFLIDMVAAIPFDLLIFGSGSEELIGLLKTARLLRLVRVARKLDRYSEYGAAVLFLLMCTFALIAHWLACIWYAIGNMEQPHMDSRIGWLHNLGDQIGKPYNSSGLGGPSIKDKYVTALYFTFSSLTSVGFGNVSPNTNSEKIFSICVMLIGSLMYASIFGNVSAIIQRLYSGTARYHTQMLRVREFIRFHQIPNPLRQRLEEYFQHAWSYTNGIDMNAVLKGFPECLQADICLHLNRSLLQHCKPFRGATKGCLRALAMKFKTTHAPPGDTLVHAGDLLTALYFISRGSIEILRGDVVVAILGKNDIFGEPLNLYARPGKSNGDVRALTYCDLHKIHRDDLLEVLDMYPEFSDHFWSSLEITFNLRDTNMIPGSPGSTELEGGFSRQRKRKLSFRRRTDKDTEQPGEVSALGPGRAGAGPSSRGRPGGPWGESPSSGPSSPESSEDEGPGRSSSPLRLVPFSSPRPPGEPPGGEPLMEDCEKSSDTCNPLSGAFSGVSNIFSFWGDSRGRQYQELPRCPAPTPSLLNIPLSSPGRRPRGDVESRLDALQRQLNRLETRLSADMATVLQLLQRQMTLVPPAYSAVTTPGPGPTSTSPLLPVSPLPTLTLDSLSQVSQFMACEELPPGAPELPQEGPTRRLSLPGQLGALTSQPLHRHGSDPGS
# Chain of Nuclear receptor subfamily 1 group I member 2 (Homo sapiens) (O75469 whole entry, looked up): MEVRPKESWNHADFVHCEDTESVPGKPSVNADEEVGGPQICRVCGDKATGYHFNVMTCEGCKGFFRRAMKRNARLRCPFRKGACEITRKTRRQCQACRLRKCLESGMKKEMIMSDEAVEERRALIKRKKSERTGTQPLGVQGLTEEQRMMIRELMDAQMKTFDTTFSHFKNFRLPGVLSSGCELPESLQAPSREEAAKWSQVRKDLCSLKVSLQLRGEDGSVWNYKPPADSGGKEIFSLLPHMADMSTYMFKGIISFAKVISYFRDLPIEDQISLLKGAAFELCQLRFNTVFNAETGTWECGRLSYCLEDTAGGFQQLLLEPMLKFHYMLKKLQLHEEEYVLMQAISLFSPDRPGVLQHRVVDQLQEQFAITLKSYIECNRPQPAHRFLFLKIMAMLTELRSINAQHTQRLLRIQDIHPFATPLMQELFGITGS
# Chain of Cytochrome P450 2D6 (Homo sapiens) (P10635 whole entry, looked up): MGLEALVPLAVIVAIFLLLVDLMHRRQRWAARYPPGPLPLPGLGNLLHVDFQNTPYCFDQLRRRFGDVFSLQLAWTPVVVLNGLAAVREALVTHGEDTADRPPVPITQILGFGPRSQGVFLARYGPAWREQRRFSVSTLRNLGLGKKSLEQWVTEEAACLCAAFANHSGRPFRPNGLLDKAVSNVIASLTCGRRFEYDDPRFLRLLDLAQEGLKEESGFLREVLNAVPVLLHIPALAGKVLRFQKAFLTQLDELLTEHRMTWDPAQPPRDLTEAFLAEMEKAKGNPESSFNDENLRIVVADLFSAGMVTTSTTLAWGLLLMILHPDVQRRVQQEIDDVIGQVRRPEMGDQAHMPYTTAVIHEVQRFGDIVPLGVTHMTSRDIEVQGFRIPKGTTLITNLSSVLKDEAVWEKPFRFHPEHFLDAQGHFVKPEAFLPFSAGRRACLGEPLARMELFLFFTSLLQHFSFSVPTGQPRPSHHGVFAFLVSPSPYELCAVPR
# Chain of Acetylcholinesterase (Homo sapiens) (P22303 whole entry, looked up): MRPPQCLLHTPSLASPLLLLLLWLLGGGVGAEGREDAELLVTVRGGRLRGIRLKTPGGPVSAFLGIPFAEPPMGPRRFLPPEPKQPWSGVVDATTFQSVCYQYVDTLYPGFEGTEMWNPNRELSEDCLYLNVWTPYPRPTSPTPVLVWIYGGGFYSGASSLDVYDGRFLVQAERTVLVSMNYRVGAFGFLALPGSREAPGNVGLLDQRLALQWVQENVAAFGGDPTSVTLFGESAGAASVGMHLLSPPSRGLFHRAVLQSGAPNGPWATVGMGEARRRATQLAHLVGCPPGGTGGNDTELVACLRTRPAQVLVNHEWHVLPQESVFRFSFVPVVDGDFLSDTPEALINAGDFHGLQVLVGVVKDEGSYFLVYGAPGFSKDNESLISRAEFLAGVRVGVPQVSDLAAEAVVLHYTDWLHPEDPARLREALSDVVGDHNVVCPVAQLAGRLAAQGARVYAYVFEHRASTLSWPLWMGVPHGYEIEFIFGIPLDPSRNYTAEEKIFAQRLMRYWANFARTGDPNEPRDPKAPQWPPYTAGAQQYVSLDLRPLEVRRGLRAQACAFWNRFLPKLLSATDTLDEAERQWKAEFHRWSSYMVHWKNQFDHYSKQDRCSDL
Structure (SMILES),Potency [1],Potency [2],Potency [3],Potency [4],Potency [5],Potency [6],Potency [7],Potency [8],Potency [9],Potency [10],Potency [11],Potency [12],Potency [13],Potency [14],Potency [15],Potency [16],max activation [17] [%],Potency [18],Potency [19]
COc1nn(C(=O)NS(=O)(=O)c2ccccc2OC(F)(F)F)c(=O)n1C,inactive,inactive,inactive,inactive,inactive,inactive,inactive,inactive,inactive,inactive,inactive,inactive,32.5 µM (active),inactive,inactive,inactive,,,
CNC(C)Cc1ccccc1OC (stereo unspecified),inactive,inactive,inactive,inactive,inactive,inactive,inactive,inactive,inactive,inactive,13.8 µM (active),inactive,inactive,inactive,inactive,inactive,,,
ClC=C(Cl)Cl,inactive,inactive,inactive,inactive,inactive,inactive,,inactive,inactive,inactive,inactive,inactive,inactive,inactive,inactive,inactive,-0.508,inactive,inactive
CC(Cl)C(C)Cl (stereo unspecified),inactive,inactive,inactive,inactive,inactive,inactive,inactive,inactive,inactive,inactive,inactive,inactive,inactive,inactive,inactive,inactive,,,
CCCCCCCCCCOC(=O)c1ccccc1C(=O)OCCCCCCCCCC,inactive,inactive,inactive,inactive,inactive,inactive,inactive,inactive,inactive,inactive,inactive,inactive,inactive,inactive,inactive,inactive,,,
ClCc1cccc(Cl)c1,inactive,inactive,inactive,inactive,inactive,inactive,inactive,inactive,inactive,inactive,27.5 µM (active),inactive,inactive,inactive,inactive,inactive,,,
Brc1ccc(Oc2ccccc2)cc1,inactive,inactive,inactive,inactive,inactive,inactive,inactive,inactive,inactive,inactive,inactive,81.7 µM (active) and 31.7 µM (active),,25.2 µM (active),inactive,inactive,,,
Clc1cccc2ccccc12,inactive,inactive,inactive,inactive,inactive,inactive,inactive,inactive,inactive,inactive,inactive,inactive,inactive,,inactive,inactive,,,
Cc1ccc(N)cc1C,inactive,inactive,inactive,inactive,inactive,49 µM (active),inactive,inactive,inactive,inactive,5.07 µM (active),28.5 µM (active),,4.52 µM (active),inactive,,,,
CN1C(=O)C(O)N=C(c2ccccc2)c2cc(Cl)ccc21 (stereo unspecified),inactive,inactive,inactive,inactive,inactive,28.3 µM (active),,,inactive,,,,,,,,-0.547,,
Clc1cc(Cl)c(Cl)c(Cl)c1,inactive,inactive,inactive,inactive,inactive,inactive,inactive,inactive,inactive,inactive,inactive,inactive,inactive,,inactive,inactive,,,
CC(C)=CCOc1c2occc2cc2ccc(=O)oc12,inactive,inactive,inactive,inactive,inactive,inactive,inactive,inactive,inactive,inactive,4.9 µM (active),4.36 µM (active),0.617 µM (active),0.229 µM (active),inactive,,,,
CCN(C)N=O,inactive,inactive,inactive,inactive,inactive,inactive,inactive,inactive,inactive,inactive,inactive,inactive,inactive,,inactive,inactive,,,
C[C@H]1CNCCc2ccc(Cl)cc21,inactive,inactive,inactive,inactive,inactive,inactive,inactive,inactive,inactive,inactive,1.38 µM (active),inactive,inactive,inactive,inactive,inactive,,,
CCCN(CC1CC1)c1c([N+](=O)[O-])cc(C(F)(F)F)cc1[N+](=O)[O-],inactive,inactive,inactive,inactive,inactive,19.3 µM (active),inactive,inactive,inactive,inactive,inactive,20 µM (active),31.7 µM (active),,inactive,,,,
COc1cc(Cl)c(OC)cc1Cl,inactive,inactive,inactive,inactive,inactive,inactive,inactive,inactive,inactive,inactive,inactive,79.6 µM (active),71 µM (active),12.6 µM (active),inactive,15.9 µM (active),,,
